The whole screen tested about 360,000 compounds, of which about 2,100 (0.58%) were called active.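 The calls were made as follows: active = inhibition at 20 µM, scaled to each plate's controls, above about 33% (limit read from the data); inactive = the rest.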 Many of the other results were omitted from the sample, so actives are more common in it than they were.
Molecular target: 26S proteasome non-ATPase regulatory subunit 14 (Homo sapiens) (UniProt O00487)
Test: inhibition of 26S proteasome subunit Rpn11 – biochemical, fluorescence polarization, uHTS, primary screen (AID 588493)
Details: human 26S proteasome, Ub4-pepOG fluorescence polarization; at 20 µM; hits give high values; 20S core pre-blocked with epoxomicin

Sequence of 26S proteasome non-ATPase regulatory subunit 14 (Homo sapiens) (O00487 whole entry, looked up): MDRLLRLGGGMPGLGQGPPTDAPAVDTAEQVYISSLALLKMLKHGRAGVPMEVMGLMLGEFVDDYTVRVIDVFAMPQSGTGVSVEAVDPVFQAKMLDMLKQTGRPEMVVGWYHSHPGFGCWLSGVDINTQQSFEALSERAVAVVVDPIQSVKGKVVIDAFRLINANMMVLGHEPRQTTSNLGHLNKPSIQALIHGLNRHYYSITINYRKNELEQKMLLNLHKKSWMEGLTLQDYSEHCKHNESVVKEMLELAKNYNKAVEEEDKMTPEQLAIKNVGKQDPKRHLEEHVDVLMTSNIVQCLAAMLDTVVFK

SMILES	inhibition
CSc1ccccc1NC(=O)C(C)N1C(=O)c2ccccc2S1(=O)=O (configuration not stated)	-7.1% (inactive)
C/C(=N/Nc1nc(-c2ccccc2)c(CC(=O)O)s1)c1ccccc1	57.8% (active)
CS(=O)(=O)c1ccc(C(=O)OCC(=O)NNC(=O)COc2ccc(Cl)cc2)cc1	22.5% (inactive)
O=C(c1ccc(OC2CCN(C(=O)c3cccnc3)CC2)cc1)N1CCCCCC1	-0.5% (inactive)
CC1(C(=O)NS(=O)(=O)c2ccccc2)CCN1C(=O)C1CCCCC1 (configuration not stated)	-2.7% (inactive)
CC(C)CC(O)C1CCN(C(=O)CCc2nnc(-c3ccc4c(c3)OCO4)o2)CC1 (configuration not stated)	-1.9% (inactive)
CCN(C(=O)COc1ccc(C(=O)c2ccccc2)cc1)c1ccccc1	-0.2% (inactive)
COc1cc(=O)[nH]c(=O)n1C(=O)Cc1ccccc1	2.2% (inactive)
O=C(/C=C/c1cccs1)c1cc(Cl)ccc1OC(=O)N1CCOCC1	1.7% (inactive)
Cc1cccc(OCC(=O)NCCNC(=O)c2cccnc2)c1	2.9% (inactive)
O=C(NNC(=O)c1ccc(-c2ccccc2)cc1)Nc1ccccc1	-0.3% (inactive)
CC(C)CC(NC(=O)C1CCCN1C(=O)[C@@H](C)NC(=O)OCc1ccccc1)C(=O)NCC(N)=O (some centres not stated)	-2.1% (inactive)
CCOc1ccc(-c2c(C)n([O-])c3c([n+]2=O)CCCC3)cc1	3% (inactive)
CCN(CC)S(=O)(=O)c1ccc2nc(CSc3nnnn3-c3ccc(O)cc3)[nH]c2c1	0.9% (inactive)
COc1ccc(CCNC(=O)COc2cc(C)cc3oc(=O)c(C)c(C)c23)cc1OC	0% (inactive)
CCC(=O)N(CCc1ccccc1)Cc1cc2cc(C)ccc2[nH]c1=O	-6.2% (inactive)
CCOc1ccc(NC(=O)c2ccc(NC(=O)COC(=O)c3ccc(NC(=O)CC#N)cc3)cc2)cc1	128% (active)
Cc1cc(/C=N/NC(=O)CC2(C)OCCO2)c(C)n1-c1ccc(Cl)c(Cl)c1	4.1% (inactive)
CCOc1ccc(N/C(N)=N/c2nc(C)c(C)c(=O)[nH]2)cc1	-8.8% (inactive)
COc1ccc(NC(=O)C(CC(C)C)NS(=O)(=O)c2ccc3c(c2)CCN3C(C)=O)cc1OC (configuration not stated)	6.4% (inactive)
CSc1ncnc2c1ncn2CCCNCC(C)c1ccccc1 (configuration not stated)	-1.5% (inactive)
Cc1ccc(Nc2nc(Cl)c(C=O)s2)cc1	108% (active)
Cc1ccc(/C=N/NC(=O)CSc2nc3ccccc3o2)cc1	1% (inactive)
CCOC(=O)c1cc(C(C)C)sc1NC(=O)COC(=O)c1nccnc1N	16.7% (inactive)

SMILES	inhibition
COCCCNC(=O)Cn1c(=O)n(Cc2ccccc2Cl)c(=O)c2cc(OC)c(OC)cc21	-0.4% (inactive)
COC(=O)C1=C(C)NC2=C(C(=O)c3ccccc32)C1c1ccc(-c2ccc(C(=O)O)cc2)o1 (configuration not stated)	67.4% (active)
Cc1ccc(Nc2ccccc2N)cc1	53% (active)
CCC[C@@H]1C[C@@]1(CCC)[C@@H](NC(=O)c1ccccc1)c1ccc(C(=O)OC)cc1	-3.6% (inactive)
COc1ccc(C2c3[nH]c4ccccc4c3C[C@H]3C(=O)N(CC(C)C)CC(=O)N23)c(OC)c1 (some centres not stated)	-8.2% (inactive)
O=C(CN1CCc2cc3c(cc2C1)OCCCO3)Nc1ccccc1	1.3% (inactive)
CCOc1cc(/C=C2\SC(N3CCCC(C)C3)=NC2=O)ccc1O (configuration not stated)	62.1% (active)
CCCCN(CC)C(=O)c1ccccc1Oc1ccccc1	-5% (inactive)
O=C(CNC(=O)c1cccnc1)N/N=C/c1cc(Br)c(O)c(Br)c1	-14.1% (inactive)
CC1CCCCC1NC(=O)CCS(=O)(=O)c1cccc2nonc12 (configuration not stated)	-3.4% (inactive)
Cc1c(OC(C)C(=O)N[C@@H](Cc2ccccc2)C(=O)O)ccc2c3c(c(=O)oc12)CCCC3 (some centres not stated)	-4.9% (inactive)
COc1ccc(CNC(=O)c2nnn(CC(=O)Nc3cc(C)cc(C)c3)c2N)cc1	58.1% (active)
CSc1ccc(C#N)cc1NC(=O)c1cccc(Cl)c1	7.6% (inactive)
O=[N+]([O-])c1ccccc1Nc1ccc(O)cc1	0.3% (inactive)
Cc1ccc(C2CCN(C(=S)Nc3cccc(Cl)c3)C2)cc1 (configuration not stated)	-2.1% (inactive)
O=C(OCC(=O)N1CCOCC1)c1ccc(N2CCOCC2)c([N+](=O)[O-])c1	1.7% (inactive)
CN1CCN(c2ccc(NC(=O)c3cc(Cl)c4c(c3)OCCO4)cc2)CC1	-0.3% (inactive)
COc1ccc(CCNC2=C(Cl)C(=O)N(Cc3ccccc3)C2=O)cc1OC	-4.9% (inactive)
COc1ccccc1OCCn1c(SCC(N)=O)nc2ccccc21	-6.3% (inactive)
CCC(C)C(CO)NC(=O)/C=C/[C@H]1O[C@@H](n2cnc3c(NC(=O)c4ccccc4)ncnc32)[C@H](O)[C@@H]1O (some centres not stated)	-5.5% (inactive)
CC(C)Oc1ccc(/C=C(\NC(=O)/C=C/c2ccco2)C(=O)NCCc2nc3ccccc3[nH]2)cc1	53.9% (active)
CC(C)(C)NC(=O)COc1ccc(CNc2ccc3[nH]c(=O)[nH]c3c2)cc1	-10.4% (inactive)
O=C(Nc1c[nH]c(=O)[nH]c1=O)OCc1ccccc1	-11.5% (inactive)
